Assay results taken from PubChem BioAssay (NCATS).
Records with an inconclusive call do not appear. The source made the active and inactive calls. Unless noted, the call rests on the fitted dose curve; in most records, active means well fitted curve in either direction with a large enough effect (not every such curve was filed as active); inconclusive means small, poorly fitted or top-dose-only effect, or another doubt; inactive means flat fitted curve, though single readings scatter.

Columns and labels:
[1] = AP1 Signaling Pathway (AID 357); settings: ME-180 AP-1-bla reporter, EGF-induced, beta-lactamase ratio, 5 h; at 17.2 µM (top of the series) unless noted;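 further: ME-180 reporter cells stimulated with EGF at its EC50 level; on the % scale 0 is the no-effect control and ±100 the full control effect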
How it was run: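 A ratiometric CCF4 readout (405 nm excitation; 460 and 530 nm emission) quantified AP-1-driven beta-lactamase in ME-180 cells after 5 h with compound and EC50 EGF; AC50 values were derived for activators and inhibitors.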

[2] = NFAT Signaling Pathway (AID 444); settings: Jurkat NFAT-bla M1, carbachol, beta-lactamase ratio, 5 h; at 17.2 µM (top of the series) unless noted;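 further: carbachol stimulus at about its EC50 of 1 µM final; on the % scale 0 is the no-effect control and ±100 the full control effect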
How it was run: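 Jurkat cells carrying an NFAT-driven β-lactamase reporter and co-transfected muscarinic M1 receptor were treated with compound plus carbachol (1 uM final, an EC50 level) for 5 h at 37 °C. CCF4 loading followed for 1 h at RT; 460/530 nm ratio gave %activity.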

[3] = Stat Signaling Pathway (AID 446); settings: ME-180 (cervical carcinoma) SIE beta-lactamase reporter, IL-6 stimulated, 5 h; at 17.2 µM (top of the series) unless noted;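 further: ME-180 cervical cancer cells given 40 pM IL-6 alongside compound; SIE-controlled beta-lactamase reporter measured as 460/530 nm FRET emission ratio; on the % scale 0 is the no-effect control and ±100 the full control effect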
How it was run: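 Compound effects on IL-6-induced STAT reporter activity were measured in ME-180 cells. After overnight culture, cells were co-treated with 40 pM IL-6 for 5 hrs before beta-lactamase substrate loading at room temperature.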

[4] = target: Glucocorticoid receptor (Homo sapiens) (UniProt P04150); assay: GR-GFP Redistribution (AID 450;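 active means compounds whose dose series gives a full or clear partial fitted curve of increased nuclear translocation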; further: potency means the concentration at half of the fitted maximal effect)
[5] = target: Glucocorticoid receptor (Homo sapiens) (UniProt P04150); assay: GR-EFC Redistribution (AID 451; calls by dose curve; further: potency means the concentration at half of the fitted maximal effect); settings: CHO-K1 GR-EFC translocation, beta-gal luminescence, 2 h
How it was run: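 CHO-K1 cells stably expressing nuclear-localized β-gal enzyme acceptor and GR fused C-terminally to the enzyme donor fragment; ligand-driven nuclear translocation restores β-gal by complementation. Compounds titrated up to 46 uM final, 2 h at 37 °C; luminescence read.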

[6] = target: Mitogen-activated protein kinase 10 (Mus musculus) (UniProt Q61831); assay: JNK3 AlphaScreen Assay (AID 530);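 further: kinase came from lysate of stimulated human HepG2 cells; signal reports phosphorylation of biotinylated GST-cJun 1-79 at Ser73 with 10 µM ATP; on the % scale 0 is the no-effect control and ±100 the full control effect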
How it was run: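 Phosphorylation of biotinylated GST-cJun(1-79) at Ser73 is measured by AlphaScreen proximity luminescence. Enzyme is JNK3 in HepG2 lysates activated with interleukin-1beta and tumor necrosis factor alpha; ATP is 10 uM final.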

[7] = target: 3',5'-cyclic-AMP phosphodiesterase 4B (Homo sapiens) (UniProt Q07343); assay: qHTS Assay for Inhibitors of PDE-IV (AID 607; active means well fitted activation curve with a large enough effect in the main read-out, with a control signal flat, not every such curve was filed as active; further: % of control where 0% means no effect)
How it was run: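 ACTOne HEK293 cells carry a modified cAMP-gated CNG channel and express endogenous PDE4; plated 1000 cells/well, compounds up to 22.9 uM final. Membrane-potential dye fluorescence (ex 535/em 590) was read; parental cells received 10 uM forskolin + 100 uM RO 20-1724.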

[8] = target: Cytochrome P450 2D6 (Homo sapiens) (UniProt P10635); assay: qHTS Assay for Inhibitors and Substrates of Cytochrome P450 2D6 (AID 891; active means well fitted curve in the direction sought with a large enough effect; an effect the other way counts as inactive or inconclusive; further: potency means the concentration at half of the fitted maximal effect; nearly all actives have a fitted effect of over 60% in size)
How it was run: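 Luminescent read-out of luciferin formed by 5 nM human CYP2D6 demethylating 30 uM Luciferin-ME EGE (Km level) over 60 min at room temperature after NADPH regeneration addition. Data normalized to full inhibition by 1.43 uM quinidine.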

[9] = target: Cytochrome P450 2C19 (Homo sapiens) (UniProt P33261); assay: qHTS Assay for Inhibitors and Substrates of Cytochrome P450 2C19 (AID 899; active means well fitted curve in the direction sought with a large enough effect; an effect the other way counts as inactive or inconclusive; further: potency means the concentration at half of the fitted maximal effect; nearly all actives have a fitted effect of over 60% in size)
How it was run: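 Human CYP2C19 (5nM) with Luciferin-H EGE at 10uM (its KM) in 50mM KPO4 was preincubated with compound for 10 min at 37C. NADPH regeneration started a 60 min 37C reaction. Luciferin was read by luminescence, normalized to 57uM ketoconazole.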

[10] = target: Guanine nucleotide-binding protein G(i) subunit alpha-1 (Homo sapiens) (UniProt P63096); assay: qHTS Assay for Inhibitors of RGS12 GoLoco Motif Activity (Green Fluorophore) (AID 879; active means well fitted curve in the direction sought with a large enough effect; an effect the other way counts as inactive or inconclusive;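 further: 0% = labeled peptide with Gαi1 and full inhibition = labeled peptide alone without protein; negative values mean loss of peptide binding seen as reduced polarization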)
How it was run: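 A drop in FITC polarization marked displacement of the FITC-tagged RGS12 GoLoco peptide (10 nM) from Gαi1 (50 nM). Compounds were incubated 10 min at room temperature in Tris pH 7.5 buffer containing 150 mM NaCl, 0.1 mM GDP and 0.05% NP40; unlabeled peptide titration served as control.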

[11] = Confirmation and Secondary Assay for Modulators of Hemoglobin Beta Chain Splicing at IVS2 654 locus (AID 910; active means well fitted curve in the direction sought with a large enough effect; an effect the other way counts as inactive or inconclusive;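 further: per-well total GFP intensity by laser scanning cytometry after 2-day treatment; % of control where 0% means no effect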)
How it was run: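 HeLa cells stably carrying EGFP interrupted by mutant beta-globin IVS2-654 intron (CMV-driven) were treated with compound for 2 days at 37C; corrected splicing was scored as total peak GFP intensity per well (488 nm excitation, 500-520 nm emission).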

[12] = Confirmation and Secondary Assay for Modulators of Hemoglobin Beta Chain Splicing at IVS2 705 locus (AID 930; active means well fitted curve in the direction sought with a large enough effect; an effect the other way counts as inactive or inconclusive;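 further: HeLa cells stably expressing the EGFP-705 splicing reporter; % of control where 0% means no effect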)
How it was run: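 Restored EGFP fluorescence after 2-day compound exposure reports splicing correction in IVS2-705 EGFP reporter HeLa cells; positive control was 500 nM splice-blocking PNA oligo. Signal measured as well total peak GFP intensity (488 nm excitation).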

[13] = target: Muscarinic acetylcholine receptor M1 (Rattus norvegicus) (UniProt P08482); assay: qHTS Assay for Antagonists of Acetylcholine Muscarinic M1 Receptor: Measurement of IP-One Response (AID 944; active means well fitted curve in the direction sought with a large enough effect; an effect the other way counts as inactive or inconclusive; further: nearly all actives have a fitted effect of over 75% in size)
How it was run: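 Antagonist mode with rat M1 receptor transfected into CHO cells. Compound is added first for 10 min, carbachol at its EC80 follows for 30 min, and lysis reagents then allow TR-FRET detection of accumulated IP1.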

[14] = target: Pyruvate kinase (Leishmania mexicana) (UniProt Q27686); assay: qHTS Validation Assay for Inhibitors of Leishmania Mexicana Pyruvate Kinase (AID 945; active means well fitted curve in the direction sought with a large enough effect; an effect the other way counts as inactive or inconclusive;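 further: 0% = DMSO only neutral control wells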)
How it was run: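 Purified LmPYK (E451W mutant, 0.2 nM) was incubated 1 h at room temperature with 0.5 mM PEP and 0.1 mM ADP in 50 mM imidazole pH 7.2, 50 mM KCl, 7 mM MgCl2; ATP formed was read by PKLight luminescence, normalized to DMSO wells.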

[15] = target: Pyruvate kinase PKM (Homo sapiens) (UniProt P14618); assay: qHTS Assay for Activators of Human Muscle Pyruvate Kinase (AID 954; active means well fitted curve in the direction sought with a large enough effect, not every such curve was filed as active;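 further: 0% = uninhibited enzyme and -100% = no enzyme or full thiadiazolimine inhibition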)
How it was run: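 A coupled luminescent readout tracked ATP made from ADP by purified PKM2. Final conditions included 0.1 nM enzyme, PEP and ADP at 0.5 and 0.1 mM, pH 7.2 imidazole buffer with BSA, and a one-hour room-temperature reaction.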

[16] = target: Alpha-galactosidase A (Homo sapiens) (UniProt P06280); assay: Counterscreen for Glucocerebrosidase Inhibitors: qHTS Assay for Human alpha-Galactosidase at pH 4.5 (AID 992; active means well fitted curve in the direction sought with a large enough effect; an effect the other way counts as inactive or inconclusive; further: 0% is about no effect)
How it was run: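 Citrate buffer pH 4.5, Tween-20 0.005%. Enzyme 2 nM, substrate 80 uM, 20 min RT. Stop pH 10. Fluorescence Ex 365/Em 440. AC50 by Hill fit.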

[17] = target: alpha-glucosidase (Oryza sativa, rice) (UniProt Q653V4); assay: Counterscreen for Glucocerebrosidase Inhibitors: qHTS Assay for Rice alpha-Glucosidase at pH 5.0 (AID 997; active means well fitted curve in the direction sought with a large enough effect; an effect the other way counts as inactive or inconclusive;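 further: 0% = full activity with enzyme and -100% = basal without enzyme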)
How it was run: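 Endpoint fluorogenic assay at pH 5.0: compounds (0.7 nM to 77 uM) titrated against 4 nM rice enzyme and 400 uM 4-MU-alpha-glucoside for 20 min at room temperature; NaOH/glycine stop, read ex 365/em 440 nm, Hill-fitted AC50.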

[18] = target: Tyrosyl-DNA phosphodiesterase 1 (Homo sapiens) (UniProt Q9NUW8); assay: Confirmation Assay for Inhibitors of Tyrosyl-DNA Phosphodiesterase (TDP1) (AID 489007; active means well fitted curve in the direction sought with a large enough effect; an effect the other way counts as inactive or inconclusive; further: potency means the concentration at half of the fitted maximal effect; nearly all actives have a fitted effect of over 40% in size); settings: recombinant human TDP1 enzymatic activity, dose-response
How it was run: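 Compounds are preincubated 15 min at room temperature with 1 nM recombinant human Tdp1. The reaction starts on adding 15 nM FITC-phosphotyrosine DNA substrate, runs 5 min, and is detected by AlphaScreen beads after 10 min.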

[19] = target: Cytochrome P450 3A4 (Homo sapiens) (UniProt P08684); assay: qHTS Assay for Activators of Cytochrome P450 3A4 (AID 885; active means well fitted curve in the direction sought with a large enough effect; an effect the other way counts as inactive or inconclusive; further: nearly all actives have a fitted effect of over 65% in size)
How it was run: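 CYP3A4 activity: Luciferin-PPXE O-dealkylation, 25uM substrate, 200mM KPO4, RT throughout. Read-out is luciferase luminescence; higher values reflect activation.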

[20] = qHTS Assay for Identification of Small Molecule Antagonists for NFkB Signaling Pathway (AID 895; active means well fitted inhibition curve with a large enough effect in the signal ratio, with a control signal flat, not every such curve was filed as active; the % refers to the signal ratio; further: on the % scale 0 is the no-effect control and ±100 the full control effect)
How it was run: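 NFkB-bla ME-180 cervical carcinoma cells with beta-lactamase reporter under NFkB response element; compounds added, then TNF alpha at 10 pM final (EC50), 5 h at 37 C. LiveBLAzer substrate 2 h, room temperature; emission 460/530 nm at 405 nm excitation.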

[21] = qHTS Assay for Identification of Small Molecule Agonists for Thrombopoietin (TPO) Signaling Pathway (AID 917; active means well fitted curve in the direction sought with a large enough effect; an effect the other way counts as inactive or inconclusive; further: on the % scale 0 is the no-effect control and ±100 the full control effect)
How it was run: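 Cell-based luciferase reporter screen. Mouse Ba/F3 line stably expressing human TPO receptor; IL-3 removed overnight before plating. Co-treatment with compound and EC50 TPO (26 pM), 24 hrs at 37 C, then luminescence.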

Glucocorticoid receptor (Homo sapiens), sequence (P04150 whole entry, looked up, the tested form may be a part): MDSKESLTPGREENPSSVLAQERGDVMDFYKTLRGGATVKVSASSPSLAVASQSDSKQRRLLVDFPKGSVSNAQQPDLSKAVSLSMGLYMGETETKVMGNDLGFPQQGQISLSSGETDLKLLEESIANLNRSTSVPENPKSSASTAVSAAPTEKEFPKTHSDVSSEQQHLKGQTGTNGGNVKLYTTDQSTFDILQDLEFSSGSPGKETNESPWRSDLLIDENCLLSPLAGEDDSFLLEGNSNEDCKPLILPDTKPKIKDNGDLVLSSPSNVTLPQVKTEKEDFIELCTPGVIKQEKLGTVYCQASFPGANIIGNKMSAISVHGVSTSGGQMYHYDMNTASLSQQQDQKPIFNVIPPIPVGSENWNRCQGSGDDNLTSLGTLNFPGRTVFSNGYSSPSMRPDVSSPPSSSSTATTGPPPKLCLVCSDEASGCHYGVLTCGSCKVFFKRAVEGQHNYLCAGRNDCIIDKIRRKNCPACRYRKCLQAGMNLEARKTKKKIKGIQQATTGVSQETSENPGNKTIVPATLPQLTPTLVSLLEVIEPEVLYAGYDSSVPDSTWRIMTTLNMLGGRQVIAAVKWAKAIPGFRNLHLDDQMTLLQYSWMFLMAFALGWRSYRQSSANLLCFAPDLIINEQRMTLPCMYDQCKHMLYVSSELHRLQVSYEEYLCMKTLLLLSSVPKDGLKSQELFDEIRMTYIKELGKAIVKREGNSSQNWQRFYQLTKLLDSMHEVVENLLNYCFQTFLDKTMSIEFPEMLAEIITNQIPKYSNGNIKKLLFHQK
3',5'-cyclic-AMP phosphodiesterase 4B (Homo sapiens), sequence (Q07343 whole entry, looked up): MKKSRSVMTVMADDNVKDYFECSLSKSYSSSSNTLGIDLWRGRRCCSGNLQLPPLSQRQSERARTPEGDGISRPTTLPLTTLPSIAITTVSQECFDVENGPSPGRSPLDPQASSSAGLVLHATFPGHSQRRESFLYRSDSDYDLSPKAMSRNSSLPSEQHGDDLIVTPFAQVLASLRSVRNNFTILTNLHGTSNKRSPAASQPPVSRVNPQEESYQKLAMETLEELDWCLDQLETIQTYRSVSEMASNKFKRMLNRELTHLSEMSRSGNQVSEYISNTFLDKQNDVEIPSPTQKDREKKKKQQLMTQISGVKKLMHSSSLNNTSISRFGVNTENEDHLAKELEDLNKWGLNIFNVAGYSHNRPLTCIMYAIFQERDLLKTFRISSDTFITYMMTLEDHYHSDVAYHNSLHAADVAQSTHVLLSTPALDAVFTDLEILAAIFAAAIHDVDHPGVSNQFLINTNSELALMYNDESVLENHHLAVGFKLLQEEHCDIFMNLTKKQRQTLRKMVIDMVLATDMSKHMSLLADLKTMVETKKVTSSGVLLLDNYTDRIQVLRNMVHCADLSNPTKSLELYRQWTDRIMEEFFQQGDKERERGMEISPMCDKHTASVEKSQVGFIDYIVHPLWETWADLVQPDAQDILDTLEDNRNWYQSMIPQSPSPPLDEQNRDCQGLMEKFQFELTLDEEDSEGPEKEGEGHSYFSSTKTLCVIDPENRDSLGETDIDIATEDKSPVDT
Cytochrome P450 2D6 (Homo sapiens), sequence (P10635 whole entry, looked up): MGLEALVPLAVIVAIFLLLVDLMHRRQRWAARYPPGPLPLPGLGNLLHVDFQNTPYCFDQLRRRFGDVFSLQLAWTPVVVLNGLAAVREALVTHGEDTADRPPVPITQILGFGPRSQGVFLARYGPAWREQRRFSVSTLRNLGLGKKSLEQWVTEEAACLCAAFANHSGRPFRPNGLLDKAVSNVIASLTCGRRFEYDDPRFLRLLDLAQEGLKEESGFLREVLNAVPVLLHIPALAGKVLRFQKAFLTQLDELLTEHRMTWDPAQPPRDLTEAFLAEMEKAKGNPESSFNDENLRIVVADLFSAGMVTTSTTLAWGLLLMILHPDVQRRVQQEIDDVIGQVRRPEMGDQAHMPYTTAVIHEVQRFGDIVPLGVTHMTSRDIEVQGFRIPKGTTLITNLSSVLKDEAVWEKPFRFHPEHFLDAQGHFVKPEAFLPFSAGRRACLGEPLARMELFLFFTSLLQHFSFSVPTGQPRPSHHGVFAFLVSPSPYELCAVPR
Pyruvate kinase (Leishmania mexicana), sequence (Q27686 2-499 E452W): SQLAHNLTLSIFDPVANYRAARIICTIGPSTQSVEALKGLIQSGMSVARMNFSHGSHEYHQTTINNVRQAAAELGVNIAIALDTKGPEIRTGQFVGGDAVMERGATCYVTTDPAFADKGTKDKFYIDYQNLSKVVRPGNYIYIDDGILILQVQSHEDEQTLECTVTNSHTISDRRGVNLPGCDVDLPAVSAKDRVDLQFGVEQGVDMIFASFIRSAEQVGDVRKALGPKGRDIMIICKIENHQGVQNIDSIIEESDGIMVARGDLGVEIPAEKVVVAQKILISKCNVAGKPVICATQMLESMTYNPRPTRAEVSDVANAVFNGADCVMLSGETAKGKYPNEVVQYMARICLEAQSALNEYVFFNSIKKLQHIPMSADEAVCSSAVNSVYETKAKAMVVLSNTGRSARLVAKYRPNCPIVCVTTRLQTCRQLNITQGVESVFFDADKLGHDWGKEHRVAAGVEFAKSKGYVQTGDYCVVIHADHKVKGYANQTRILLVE
Pyruvate kinase PKM (Homo sapiens), sequence (P14618 whole entry, looked up): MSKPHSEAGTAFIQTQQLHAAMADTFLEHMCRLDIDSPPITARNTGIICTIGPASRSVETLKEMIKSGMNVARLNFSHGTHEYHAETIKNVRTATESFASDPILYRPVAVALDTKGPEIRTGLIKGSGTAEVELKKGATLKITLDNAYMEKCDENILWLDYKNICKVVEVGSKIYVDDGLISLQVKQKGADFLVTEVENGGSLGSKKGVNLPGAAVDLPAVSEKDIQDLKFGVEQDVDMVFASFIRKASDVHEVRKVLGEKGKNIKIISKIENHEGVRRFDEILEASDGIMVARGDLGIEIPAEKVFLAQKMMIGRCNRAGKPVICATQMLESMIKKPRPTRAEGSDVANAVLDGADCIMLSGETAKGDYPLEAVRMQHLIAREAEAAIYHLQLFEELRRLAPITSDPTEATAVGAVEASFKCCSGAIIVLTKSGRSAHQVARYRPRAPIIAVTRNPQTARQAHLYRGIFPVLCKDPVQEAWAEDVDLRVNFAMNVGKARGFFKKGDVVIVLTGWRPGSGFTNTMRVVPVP
Guanine nucleotide-binding protein G(i) subunit alpha-1 (Homo sapiens), sequence (P63096 whole entry, looked up): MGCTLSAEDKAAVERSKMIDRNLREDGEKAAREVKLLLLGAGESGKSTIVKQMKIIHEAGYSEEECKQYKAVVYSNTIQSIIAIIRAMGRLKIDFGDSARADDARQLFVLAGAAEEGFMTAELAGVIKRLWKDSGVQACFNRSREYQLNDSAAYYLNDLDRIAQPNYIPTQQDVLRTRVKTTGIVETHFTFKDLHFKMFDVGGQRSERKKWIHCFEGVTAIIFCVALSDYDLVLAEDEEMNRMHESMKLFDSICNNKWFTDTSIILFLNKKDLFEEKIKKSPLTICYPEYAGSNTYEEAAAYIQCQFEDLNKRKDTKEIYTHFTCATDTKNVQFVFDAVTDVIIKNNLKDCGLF
Alpha-galactosidase A (Homo sapiens), sequence (P06280 whole entry, looked up): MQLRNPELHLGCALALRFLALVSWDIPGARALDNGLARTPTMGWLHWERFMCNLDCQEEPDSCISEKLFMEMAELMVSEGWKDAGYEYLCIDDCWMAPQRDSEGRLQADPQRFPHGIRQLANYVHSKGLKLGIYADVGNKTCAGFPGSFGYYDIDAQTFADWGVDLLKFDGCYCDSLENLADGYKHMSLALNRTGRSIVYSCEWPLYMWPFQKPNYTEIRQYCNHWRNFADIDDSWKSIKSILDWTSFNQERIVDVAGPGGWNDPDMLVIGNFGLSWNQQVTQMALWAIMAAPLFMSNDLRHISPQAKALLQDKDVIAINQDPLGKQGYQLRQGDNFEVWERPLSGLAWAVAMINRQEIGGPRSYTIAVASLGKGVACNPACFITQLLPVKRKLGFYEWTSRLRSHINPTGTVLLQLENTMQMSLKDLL
Cytochrome P450 2C19 (Homo sapiens), sequence (P33261 whole entry, looked up): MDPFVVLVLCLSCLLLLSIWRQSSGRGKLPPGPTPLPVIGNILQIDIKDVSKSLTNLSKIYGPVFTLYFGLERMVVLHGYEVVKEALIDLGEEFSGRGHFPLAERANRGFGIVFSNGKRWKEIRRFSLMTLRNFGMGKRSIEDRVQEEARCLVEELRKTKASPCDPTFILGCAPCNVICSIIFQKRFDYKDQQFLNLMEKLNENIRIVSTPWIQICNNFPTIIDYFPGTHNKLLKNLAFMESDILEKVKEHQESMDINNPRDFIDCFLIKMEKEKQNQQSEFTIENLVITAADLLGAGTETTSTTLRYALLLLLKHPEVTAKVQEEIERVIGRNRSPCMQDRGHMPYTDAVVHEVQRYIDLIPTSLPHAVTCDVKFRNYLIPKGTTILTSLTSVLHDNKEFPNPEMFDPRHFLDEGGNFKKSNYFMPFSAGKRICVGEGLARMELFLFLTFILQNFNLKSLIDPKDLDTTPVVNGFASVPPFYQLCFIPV
Muscarinic acetylcholine receptor M1 (Rattus norvegicus), sequence (P08482 whole entry, looked up): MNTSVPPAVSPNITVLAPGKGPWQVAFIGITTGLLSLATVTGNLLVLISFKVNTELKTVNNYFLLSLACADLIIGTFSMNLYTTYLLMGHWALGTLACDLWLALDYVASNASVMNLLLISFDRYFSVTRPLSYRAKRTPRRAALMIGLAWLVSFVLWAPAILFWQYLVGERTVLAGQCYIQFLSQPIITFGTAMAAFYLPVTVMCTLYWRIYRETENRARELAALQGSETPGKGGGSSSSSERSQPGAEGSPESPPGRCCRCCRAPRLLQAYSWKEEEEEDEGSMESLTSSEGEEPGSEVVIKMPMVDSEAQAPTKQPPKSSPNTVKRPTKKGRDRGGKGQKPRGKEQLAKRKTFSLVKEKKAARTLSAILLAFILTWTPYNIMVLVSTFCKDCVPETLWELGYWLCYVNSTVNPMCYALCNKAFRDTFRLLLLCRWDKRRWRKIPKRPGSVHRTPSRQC

O=C(Nc1nc(=O)c2ccccc2s1)c1ccccc1
inactive: activity change, negative = inhibition [1] -10.8% | activity change, negative = inhibition [2] -15.9% | activity, negative = inhibition [3] -3.03% | Potency [4] > 20.6 µM

c1ccc(Cc2nnc3n2CCCCC3)cc1
inactive: activity change, negative = inhibition [1] -5.05% | activity change, negative = inhibition [2] -13.9% | activity, negative = inhibition [3] 5.83% | Potency [4] > 20.6 µM

CC(C)(C)c1cc(Br)c(O)c(CN(Cc2cc(C(C)(C)C)cc(Br)c2O)C2CCCCC2)c1
inactive: activity change, negative = inhibition [1] 10.4% [at 7.69 µM] | activity change, negative = inhibition [2] 3.39% [at 7.69 µM] | activity, negative = inhibition [3] -1.22% [at 7.69 µM] | Potency [4] > 46 µM | Potency [5] > 9.22 µM | activity change, negative = inhibition [6] 19.2% [at 11.4 µM] | Potency [7]
active: Potency [8] 0.199 µM | Potency [9] 0.631 µM

Nc1ccn([C@@H]2O[C@@H](CO)[C@@H](O)[C@H]2O)c(=O)n1
inactive: activity change, negative = inhibition [1] 10.7% [at 38 µM] | activity change, negative = inhibition [2] -7.43% [at 38 µM] | activity, negative = inhibition [3] 19% [at 38 µM] | Potency [4] > 46 µM | Potency [5] > 46 µM | Potency [6] | Potency [7] | outcome [10] | Potency [11] | Potency [12] | Potency [13] | Potency [14] | outcome [15] | outcome [16] | outcome [17]

Nc1cc(S(N)(=O)=O)ccc1SSc1ccc(S(N)(=O)=O)cc1N
inactive: activity change, negative = inhibition [1] 19.2% [at 7.69 µM] | activity change, negative = inhibition [2] -0.508% [at 7.69 µM] | activity, negative = inhibition [3] -1.82% [at 7.69 µM] | Potency [4] > 46 µM | Potency [5] > 9.22 µM | activity change, negative = inhibition [6] -4.44% [at 11.4 µM] | Potency [7]

Cc1ccc(C)n1Cc1ccc(C(=O)O)cc1
inactive: activity change, negative = inhibition [1] 2.78% | activity change, negative = inhibition [2] -7.86% | activity, negative = inhibition [3] 6% | Potency [4] > 20.6 µM
active: Potency [18] 1.41 µM

CCCN1C[C@@H](CSC)C[C@H]2c3cccc4[nH]cc(c34)C[C@@H]21
inactive: activity change, negative = inhibition [1] 10.4% [at 38 µM] | activity change, negative = inhibition [2] -24.1% [at 38 µM] | activity, negative = inhibition [3] -10.6% [at 38 µM] | Potency [4] > 46 µM | Potency [5] > 46 µM | Potency [7] | outcome [10] | Potency [19] | Potency [20] | Potency [21] | Potency [14] | outcome [15] | outcome [16] | outcome [17]
active: Potency [8] 0.1 µM

O=c1cc(O)nc2n1CCCS2
inactive: activity change, negative = inhibition [1] 5% | activity change, negative = inhibition [2] -0.525% | activity, negative = inhibition [3] -1.13% | Potency [4] > 20.6 µM
